This is an account of results in paper PMC5700166.

Assay in all cases: protein-binding microarray (PBM); PBM: ~300 nM protein, 6 mM HEPES pH 7.8, 80 mM KCl, 0.5 mM EDTA, 0.5 mM EGTA, 6% glycerol, 35 ng/ul poly-dIdC, 1% milk, 1 h, room temperature; Ap Aiptasia and Nv Nematostella (sea anemones) / Co Capsaspora / Aq Amphimedon (sponge) / Dm Drosophila / Hu human; RHD is the Rel homology domain; high values mean tight binding
Settings in all cases: dsDNA, one strand shown

The target of test [1] is T1, GST-Ap-NF-kB RHD (Exaiptasia pallida (Aiptasia), UniProt A0A913YAJ5 2-422).
T1 sequence: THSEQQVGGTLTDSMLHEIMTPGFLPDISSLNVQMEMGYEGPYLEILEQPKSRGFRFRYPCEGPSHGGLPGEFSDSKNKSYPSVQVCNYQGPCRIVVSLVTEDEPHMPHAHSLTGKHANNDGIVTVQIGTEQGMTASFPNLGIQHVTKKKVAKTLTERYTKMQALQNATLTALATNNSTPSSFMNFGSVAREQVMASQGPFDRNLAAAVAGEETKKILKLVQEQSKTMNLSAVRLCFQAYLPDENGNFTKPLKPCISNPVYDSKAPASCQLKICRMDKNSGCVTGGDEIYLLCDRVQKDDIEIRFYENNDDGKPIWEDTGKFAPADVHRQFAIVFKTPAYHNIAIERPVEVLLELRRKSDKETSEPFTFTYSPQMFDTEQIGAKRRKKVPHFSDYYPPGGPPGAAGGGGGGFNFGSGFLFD

In test [2] the target is T2, GST-Nv-NF-kB (Cys allele) (Nematostella vectensis, UniProt E5G601 2-411).
T2 sequence: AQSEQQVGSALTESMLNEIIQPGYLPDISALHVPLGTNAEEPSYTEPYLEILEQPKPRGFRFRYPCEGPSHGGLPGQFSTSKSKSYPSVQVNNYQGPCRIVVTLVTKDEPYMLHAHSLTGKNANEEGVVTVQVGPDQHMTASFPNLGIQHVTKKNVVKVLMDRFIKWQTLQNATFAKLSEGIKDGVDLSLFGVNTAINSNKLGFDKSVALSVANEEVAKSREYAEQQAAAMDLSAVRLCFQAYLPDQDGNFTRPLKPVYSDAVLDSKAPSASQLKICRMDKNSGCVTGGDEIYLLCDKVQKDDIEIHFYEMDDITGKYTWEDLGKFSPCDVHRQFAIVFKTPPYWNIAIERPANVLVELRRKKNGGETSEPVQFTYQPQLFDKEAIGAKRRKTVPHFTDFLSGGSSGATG

Test [3] has as its target T3, GST-Co-NF-kB (Capsaspora owczarzaki, UniProt F1ARL5 200-546).
T3 sequence: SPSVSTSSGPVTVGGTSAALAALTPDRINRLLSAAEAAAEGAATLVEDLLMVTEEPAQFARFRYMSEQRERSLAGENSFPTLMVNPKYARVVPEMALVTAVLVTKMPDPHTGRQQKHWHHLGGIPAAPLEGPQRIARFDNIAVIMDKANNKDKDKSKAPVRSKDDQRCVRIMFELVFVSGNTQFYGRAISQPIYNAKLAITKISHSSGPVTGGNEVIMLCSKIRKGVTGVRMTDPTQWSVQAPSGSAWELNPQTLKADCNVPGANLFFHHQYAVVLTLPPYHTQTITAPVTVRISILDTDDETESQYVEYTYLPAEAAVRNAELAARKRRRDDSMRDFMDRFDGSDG

Test [4] concerns the target T4, GST-Dm-Relish (Drosophila melanogaster, UniProt Q94527 99-473).
T4 sequence: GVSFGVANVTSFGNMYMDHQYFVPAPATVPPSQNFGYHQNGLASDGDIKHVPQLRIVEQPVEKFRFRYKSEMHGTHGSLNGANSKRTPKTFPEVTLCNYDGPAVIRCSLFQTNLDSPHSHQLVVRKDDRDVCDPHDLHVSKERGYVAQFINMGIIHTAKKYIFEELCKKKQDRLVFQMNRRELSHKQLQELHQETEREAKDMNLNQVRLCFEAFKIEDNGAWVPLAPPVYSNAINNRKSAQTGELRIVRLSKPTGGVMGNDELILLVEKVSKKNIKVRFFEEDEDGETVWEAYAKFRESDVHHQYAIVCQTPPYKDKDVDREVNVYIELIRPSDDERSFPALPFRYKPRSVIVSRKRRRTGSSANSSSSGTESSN

Test [5] deals with T5, GST-Aq-NF-kB (Amphimedon queenslandica, UniProt A9Y5G7 2-389).
T5 sequence: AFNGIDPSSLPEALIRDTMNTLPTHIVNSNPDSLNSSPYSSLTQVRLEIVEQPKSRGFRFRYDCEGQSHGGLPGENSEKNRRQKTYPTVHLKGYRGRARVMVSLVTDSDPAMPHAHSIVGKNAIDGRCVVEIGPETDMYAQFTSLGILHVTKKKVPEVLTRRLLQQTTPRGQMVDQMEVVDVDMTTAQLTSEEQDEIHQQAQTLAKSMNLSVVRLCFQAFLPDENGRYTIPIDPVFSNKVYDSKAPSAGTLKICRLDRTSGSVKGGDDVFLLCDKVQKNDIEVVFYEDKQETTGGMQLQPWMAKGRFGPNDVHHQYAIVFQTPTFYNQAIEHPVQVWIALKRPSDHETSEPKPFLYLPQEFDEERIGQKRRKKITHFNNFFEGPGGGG

For the sequence “CCGATTAACATCATAAAATCCCATGATGTTAATCGGGTCTTGATTCGCTTGACGCTGCTG”, the binding signal in test [1] was 2.43 z-score; in test [2], 2.92 z-score; in test [3] it was 1.47 z-score; in test [4], 6.55 z-score; in test [5], 3.1 z-score.

In the case of “CCGATTAACATCACGGGGGGGACTGATGTTAATCGGGTCTTGATTCGCTTGACGCTGCTG”, the binding signal amounted to 5.94 z-score in test [1]; 4.86 z-score in test [2]; 7.62 z-score in test [3]; 4.51 z-score in test [4]; 5.17 z-score in test [5].

As to “CCGATTAACATCAAAATTCCCATTGATGTTAATCGGGTCTTGATTCGCTTGACGCTGCTG”, the binding signal was found to be 3.68 z-score in test [1]; 6.03 z-score in test [2]; 3.56 z-score in test [3]; 6.03 z-score in test [4]; 4.99 z-score in test [5].

On to “CCGATTAACATCACACATTTCCCTGATGTTAATCGGGTCTTGATTCGCTTGACGCTGCTG”, for which the binding signal in test [1] amounted to 2.78 z-score; in test [2] it was 4.57 z-score; in test [3] it was 4.08 z-score; in test [4], 1.1 z-score; in test [5] it was 3.88 z-score.

Regarding “CCGATTAACATCAGGACACCCCCTGATGTTAATCGGGTCTTGATTCGCTTGACGCTGCTG”, the binding signal in test [1] was 6.35 z-score; in test [2], 5.22 z-score; in test [3], 2.5 z-score; in test [4], 6.86 z-score; in test [5], 7.67 z-score.

On to “CCGATTAACATCAGGGGGATGTATGATGTTAATCGGGTCTTGATTCGCTTGACGCTGCTG”, for which the binding signal in test [1] is 4.97 z-score; in test [2], 4.88 z-score; in test [3] it was 4.13 z-score; in test [4] it was 4.17 z-score; in test [5] it was 4.11 z-score.

Consider “CCGATTAACATCAGGGGTTTCCATGATGTTAATCGGGTCTTGATTCGCTTGACGCTGCTG”, for which the binding signal in test [1] was found to be 5.75 z-score; in test [2] it was 5.04 z-score; in test [3] it was 1.21 z-score; in test [4], 8.15 z-score; in test [5], 5.61 z-score.

In the case of “CCGATTAACATCAAGCGTTCCCCTGATGTTAATCGGGTCTTGATTCGCTTGACGCTGCTG”, the binding signal in test [1] stood at 5.35 z-score; in test [2], 5.36 z-score; in test [3], 4.53 z-score; in test [4] it was 3.82 z-score; in test [5], 4.01 z-score.

On to “CCGATTAACATCAAAGAAATCCCTGATGTTAATCGGGTCTTGATTCGCTTGACGCTGCTG”, for which the binding signal in test [1] was found to be 4.82 z-score; in test [2] it was 4.34 z-score; in test [3], 1.36 z-score; in test [4] it was 6.17 z-score; in test [5], 4.61 z-score.
